Compounds with a hit are over-represented: about 2.5% of the library has one in this group of screens.
LGR2 antag – inhibitors of bursicon-induced LGR2 CRE-luciferase signal, primary screen, cell-based, HEK293, CRE-luciferase reporter, bursicon stimulation; Drosophila bursicon receptor LGR2 (rickets); bursicon-stimulated, 4 h; inhibition, % at 9.99 µM; 0.35% of 380,000 active; AID 720647, 2013;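 active means drop in luminescence signal, shown as inhibition above about 50% in the replicate tests, limit read from the data, passing the limit was not always enough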;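 further: agonist challenge used bursicon conditioned medium at about half maximal strength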
TROY NFkB inh – inhibitors of TROY-driven NF-kB signaling, primary screen, Q293 LMP1-TROYcd cells, NF-kB luciferase, uHTS; Q293 LMP1-TROYcd NF-kB luciferase reporter, 4 h; inhibition, % at 10 µM; 0.98% of 360,000 active; AID 1347056, 2019;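 active means compounds whose plate-normalised and pattern-corrected inhibition of the luciferase reporter signal at the single screening dose is 50% or more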
EWS-Fli block – EWS/Fli-driven NR0B1 reporter inhibitors, primary screen, A673 cells, NR0B1 luciferase, luminescence, MLPCN library | AID 651661, 2012 | inhibition, % at 12.6 µM | viability-normalised | 0.67% of 350,000 active;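 active means mean inhibition of at least 50% after viability correction, with every replicate also passing that limit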;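 further: firefly luciferase signal divided by Alamar Blue viability fluorescence both relative to DMSO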
TWEAK Fn14 block – inhibitors of TWEAK-Fn14 signaling, primary screen, luciferase reporter cells, uHTS. AID 1159606, 2016. 2% of 360,000 active. inhibition, % at 10 µM. TWEAK-stimulated Fn14 reporter cells, luciferase luminescence, 8 h; in the data active means inhibition above about 50%
EBV LMP1 NFkB – EBV LMP1-driven NF-kappaB luciferase reporter inhibitors, primary screen, cell-based, luminescence, single point | LMP1-induced NF-kappaB luciferase reporter cells | 0.69% of 350,000 active | inhibition, % at 12.5 µM; in the data active means inhibition above about 41%
Hits are given with their value; . = inactive; / = not tested or not shown.

SMILES	LGR2 antag	TROY NFkB inh	EWS-Fli block	TWEAK Fn14 block	EBV LMP1 NFkB
O=C1c2ccc(Oc3cccc([N+](=O)[O-])c3)cc2C(=O)N1c1ccccn1	/	.	.	.	.
Cc1cc(F)ccc1S(=O)(=O)N(C(=O)c1ccncc1)c1ccc(OC(=O)c2ccncc2)cc1	.	62	.	56	.
COc1cc(Nc2ccn3nc(-c4ccccc4Cl)cc3n2)cc(OC)c1OC	.	.	.	61	/
COc1cc(Cn2c3ccc(NC(=S)NCc4ccc(C)cc4)cc3c(=O)n2C)ccc1F	.	58	.	73	/
Clc1ccc(-c2ccnc(Oc3ccc4ccccc4c3)n2)cc1	.	.	/	.	57
CC(C)NC(=O)Nc1ccc2c(c1)CC(=O)N([C@H](C)CO)C[C@@H](C)[C@H](CN(C)Cc1ccccc1)O2	.	/	.	/	/
COc1ccc(OC)c2[nH]c(=O)c(CCNC(=O)c3ccc(S(=O)(=O)N(C)C)cc3)cc12	.	.	/	.	69
COCC#Cc1cnc2c(c1)C(=O)N([C@H](C)CO)C[C@H](C)[C@@H](CN(C)C(=O)Cc1cccnc1)O2	.	/	.	/	/
COC(=O)C1CCN(C(=O)c2ccc(Cl)c(S(=O)(=O)NCc3cccnc3)c2)CC1	/	.	/	.	.
COc1ccc(C(=O)Nn2c(SCC(=O)NC3CCCC3)nc3ccccc3c2=O)cc1	/	78.5	/	78.5	.
COC(=O)c1c(C)oc2ccc(N(C(=O)c3ccncc3)S(=O)(=O)c3ccc(C)cc3)cc12	/	59	/	56	.
COc1ccc(-c2cnc3c(c2)C(=O)N([C@H](C)CO)C[C@@H](C)[C@H](CN(C)C(=O)Cc2cccnc2)O3)cc1	.	/	.	/	/
C[C@H](CO)N1C[C@H](C)[C@@H](CN(C)S(=O)(=O)c2ccc(F)cc2)Oc2ccc(NC(=O)Nc3ccc(C(F)(F)F)cc3)cc2CC1=O	.	/	.	/	/
CCCCCCSC1=C(C#N)C(c2ccc(C)o2)CC(=O)N1 (configuration not stated)	/	.	/	.	.
C[C@H](CO)N1C[C@H](C)[C@H](CN(C)C(=O)Nc2cccc3ccccc23)OCCCC[C@H](C)Oc2ccc(N(C)C)cc2C1=O	.	/	66.7	/	/
COCCOC(=O)c1[nH]c2c(c1C)C(=O)CC(c1cc(OC)c(OC)c(OC)c1)C2 (configuration not stated)	.	.	.	.	.
C[C@H]1CN([C@@H](C)CO)C(=O)Cc2cc(NC(=O)Nc3ccc4c(c3)OCO4)ccc2O[C@H]1CN(C)S(=O)(=O)c1ccc(F)cc1	.	/	53	/	/
Cc1ccc(Sc2ncnc3onc(C)c23)c(C)c1	.	.	.	.	.
COCC(=O)Nc1ccc2c(c1)C(=O)N(C)[C@H]1CC[C@@H](CC(=O)NCc3ccccc3F)O[C@H]1CO2	.	/	.	/	/
C[C@H](CO)N1C[C@H](C)[C@@H](CN(C)Cc2ccc(Cl)c(Cl)c2)Oc2ccc(NS(C)(=O)=O)cc2C1=O	.	/	.	/	/
COc1cc(C=O)ccc1OCCCOc1ccccc1[N+](=O)[O-]	.	.	.	.	.
CCCNC(=O)C[C@@H]1CC[C@H]2[C@@H](COC[C@@H](O)CN2C(=O)c2cccnc2)O1	.	/	.	/	/
COc1ccc(/C=N/n2cnc3c([nH]c4ccc(F)cc43)c2=O)cc1CN1CCCC1	.	.	57	.	.
O=C(C1CCCC1)N1C[C@@H]2N[C@H](C1)C2c1ccc(-c2cccc(F)c2)cc1 (some centres not stated)	.	/	.	/	/
Cc1ccc(S(=O)(=O)N2CCN(C(=O)c3ccccc3OCc3c(C)noc3C)CC2)cc1C	.	.	.	.	.
SMILES	LGR2 antag	TROY NFkB inh	EWS-Fli block	TWEAK Fn14 block	EBV LMP1 NFkB
O=C(CCS(=O)(=O)c1ccc(Cl)cc1)N1CCCc2ccccc21	.	65	/	53	.
O=C(C[C@@H]1CC[C@H]2[C@@H](COC[C@H](O)CN2Cc2nccs2)O1)N1CCC(Cc2ccccc2)CC1	.	/	.	/	/
COc1ccc(NC(=O)Nc2ccc3c(c2)C(=O)N([C@@H](C)CO)C[C@H](C)[C@@H](CN(C)S(=O)(=O)c2cccs2)O3)cc1	.	/	.	/	/
O=C(NC1CC1)c1cc(-c2ccc(Br)cc2)nc2ccccc12	.	.	.	.	42.4
C[C@@H]1CN([C@H](C)CO)C(=O)CCCn2nncc2CO[C@H]1CN(C)C(=O)Nc1ccc(-c2cccs2)cc1	.	/	.	/	/
Fc1cccc(-c2cc3nc4c(c(N5CCC6(CC5)OCCO6)n3n2)CCCC4)c1	/	.	/	54.4	.
COc1c(C(=O)Nc2ccc(Cc3ccncc3)cc2)ccc2ccccc12	.	56.8	/	.	.
CC(=O)c1c(C)[nH]c(C2=NNC(=NC(C)(C)C)SC2)c1C	.	.	.	.	.
COc1ccc(CCNc2ncnc3[nH]ncc23)cc1OC	/	.	/	.	.
CC(C)(C)OC(=O)N1CCCC1C(=O)NCCc1ccccc1 (configuration not stated)	/	/	/	79.3	.
Cc1ccc(C(=O)N2c3ccccc3N(Cc3ccccc3)C(=O)C2(C)C)cc1	.	.	.	53	.
CN(C)c1ccc(NC(=O)c2cccc(C(=O)Nc3ccc(N(C)C)cc3)n2)cc1	.	.	/	50.6	.
CCCNC(=O)N1C[C@@H](C)[C@H](OC)CN(C)C(=O)c2ccc(NC(=O)C3CCC3)cc2OC[C@@H]1C	.	/	.	/	/
CCOc1ccc(C(=O)NCCc2ccccc2)cc1	78.2	51.5	58.7	77.3	.
CN(C)S(=O)(=O)c1cccc(NC(=O)c2cccc(S(=O)(=O)N3CCc4ccccc43)c2)c1	.	.	.	60	.
Cc1ccc(S(=O)(=O)N(C(=O)c2ccncc2)c2ccc3oc4c(c3c2)CCCC4)cc1[N+](=O)[O-]	.	54	.	.	.
Cn1c(=O)oc2cc(S(=O)(=O)Nc3ccc4c(c3)OCCO4)ccc21	/	.	/	65	.
C[C@@H]1CN([C@@H](C)CO)C(=O)c2cc(C#Cc3cccnc3)cnc2O[C@H]1CN(C)C(=O)CN(C)C	.	/	.	/	/
